Compound activity from PubChem.
MITF primary = human MITF inhibition, primary screen | O75030 | AlphaScreen MITF homodimerization, bead proximity signal | inhibition, % at 2.6 µM | 650,000 tested, 0.91% active; in the data active means inhibition above about 50%;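 further: 0% = vehicle wells with protein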
GPR151 activ = activates the human receptor GPR151 | 650,000 tested, 1% active | Q8TDV0 | AID 1508602 | PathHunter beta-arrestin GPR151 cells, luminescence | activation, % at 11.2 µM; in the data active means activation above about 4.9%;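 further: 0% = median of compound wells and 100% = cells with positive control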
Target sequence (Q8TDV0 whole entry, looked up): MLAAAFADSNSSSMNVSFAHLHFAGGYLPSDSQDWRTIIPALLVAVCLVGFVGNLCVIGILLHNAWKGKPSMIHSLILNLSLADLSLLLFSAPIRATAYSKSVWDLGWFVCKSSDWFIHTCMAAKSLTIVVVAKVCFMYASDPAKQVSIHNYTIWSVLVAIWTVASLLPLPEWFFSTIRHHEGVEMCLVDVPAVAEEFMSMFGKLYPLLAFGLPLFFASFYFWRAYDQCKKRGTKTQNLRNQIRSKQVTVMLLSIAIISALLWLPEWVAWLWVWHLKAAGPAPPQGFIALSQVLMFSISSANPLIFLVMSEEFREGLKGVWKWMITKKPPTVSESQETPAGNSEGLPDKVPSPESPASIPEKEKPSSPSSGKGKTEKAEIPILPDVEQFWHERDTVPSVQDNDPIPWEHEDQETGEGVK
TEAD-YAP inh = TEAD-YAP interaction inhibition; 640,000 tested, 1.4% active; inhibition, % at 9.12 µM; HEK-TIYL cells, TEAD-Gal4/YAP UAS-luciferase luminescence; in the data active means inhibition above about 32%;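 further: 0% = median of test compound wells and 100% = reference inhibitor wells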
FBW7 act = human FBW7 E3 ligase activation, primary screen. AlphaScreen FBW7–phospho-cyclin E peptide binding, activator screen. normalized activity (activation), % at 26.1 µM. 650,000 tested, 0.13% active. AID 1259310; in the data active means normalized activity above about 1.9%;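 further: purified mutant Fbw7 with reduced substrate affinity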
MITF inh conf = human MITF inhibition, confirmation. shares compounds with MITF primary. inhibition, % at 2.6 µM. AlphaScreen MITF homodimerization, biotin/His-MITF beads. 4,700 tested, 16% active. AID 1259372;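 active means inhibition above a cutoff derived from the DMSO control wells, cut at about 28% in these data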;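 further: 0% = MITF dimer wells with DMSO only; inhibitors lower the bead chemiluminescence by keeping MITF from dimerizing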
AS interf DR = counter-screen: compounds optically interfering with AlphaScreen; AID 1259373; 480 tested, 6% active; shares compounds with MITF primary; AlphaScreen optical interference counterscreen, cell-free; IC50, µM; call rule not given here
AS interf ctr = AlphaScreen optical interference, counter-screen | LysRS AlphaScreen counterscreen, signal interference, triplicate | 4,700 tested, 7.6% active | AID 1259376 | inhibition, % at 2.6 µM | shares compounds with MITF primary;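 active means inhibition above a cutoff derived from the DMSO control wells, cut at about 30% in these data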
* marks the source's active call; other numbers are inactive results; . = no result shown. This is a sample that favours compounds with a hit; in the whole collection about 3.4% have one here.

SMILES | MITF primary | GPR151 activ | TEAD-YAP inh | FBW7 act | MITF inh conf | AS interf ctr | others
CCn1nnc2c(SCc3cc(OC)cc(OC)c3)ncnc21 | 7 | -3 | -13 | 1 | . | .
COc1ccc(S(=O)(=O)N2CCN(Cc3cc(OC)ccc3OC)CC2)cc1 | 5 | 0 | 1 | 0 | . | .
COc1ccccc1N1CCN(C(=O)c2ccc(Br)cc2)CC1 | -1 | 0 | -2 | 0 | . | .
Clc1ccc(OCCCn2cncn2)cc1Cl | 63* | 2 | 6 | 0 | 14 | 7
CN1/C(=C2/SC(=Nc3ccc(C4CCCCC4)cc3)N(c3ccccc3)C2=O)Sc2ccccc21 | -1 | 0 | 5 | 0 | . | .
Cc1nnc(NC(=O)C2CCN(c3nc4ccccc4s3)CC2)s1 | 11 | 0 | 6 | 0 | . | .
CCCCSC1=C(C#N)C(c2cccc([N+](=O)[O-])c2)C(C(C)=O)=C(C)N1 (stereo not drawn) | 63* | 1 | -6 | 0 | -9 | 3
COC(=O)Cc1cc(=O)n(-c2nc3ccccc3[nH]2)[nH]1 | 94* | 4 | -8 | -1 | 72* | 99*
O=C(c1cccnc1)N1CCN(Cc2ccccc2Br)CC1 | 40 | 1 | -5 | 0 | . | .
OCCC1CN(Cc2cc(F)cc(F)c2)CCN1Cc1ccccc1F (stereo not drawn) | 15 | 0 | 3 | 0 | . | .
CCOC(=O)c1c(NC(=O)C(C)Sc2nnc(CNC(=O)Cc3ccc(OC)cc3)n2C)sc2c1CCCC2 (stereo not drawn) | -1 | 0 | 8 | 0 | . | .
Cc1cc(NCc2ccccc2)n2ncnc2n1 | 12 | 1 | 3 | 0 | . | .
COc1ccc(OC)c(CN2CCN(C(=O)CCC3CCCC3)CC2)c1 | 52* | 2 | -10 | 0 | -4 | -6
CC(=O)Nc1ccc(N2C(=O)CC(N3CCCCCC3)C2=O)cc1 (stereo not drawn) | 7 | 1 | 10 | 0 | . | .
O=C(CN(c1ccc(Cl)c(C(F)(F)F)c1)S(=O)(=O)c1ccccc1)NCc1cccnc1 | 51* | 0 | 5 | 0 | -4 | -6
CCOC(=O)c1c(NC(N)=O)sc2c1CCCC2 | 2 | 0 | -6 | 0 | . | .
COc1ccc(NC(=O)Nc2ccc3c4c(cccc24)CC3)cc1OC | -2 | 0 | 6 | 0 | . | .
CCOC(=O)c1nc(NCC(C)O)c2ccccc2n1 (stereo not drawn) | 9 | 3 | -4 | 0 | . | .
c1ccc(CCCN2CCN(Cc3ccco3)CC2)cc1 | 55* | 1 | 6 | 0 | 0 | 12
CCOc1ccccc1CN1CCN(Cc2cc(F)cc(F)c2)CC1CCO (stereo not drawn) | 6 | 0 | -1 | 0 | . | .
COc1ccc(OC)c(CN2CCN(Cc3cccc(F)c3)CC2)c1 | 75* | 0 | -3 | 0 | 3 | 20
COc1ccc(NC(=O)CSc2nc3ccccc3c(=O)n2CC2COc3ccccc3O2)c(OC)c1 (stereo not drawn) | -3 | 2 | -8 | 0 | . | .
CC(C)CCN1C(=O)CCc2cc(NC(=O)NCc3ccc(F)cc3)ccc21 | 0 | 1 | 3 | 0 | . | .
COc1ccc(CN2CCN(C(=O)c3ccncc3)CC2)cc1OC | 70* | 0 | 3 | 0 | -9 | -3
CCOc1ccc(-n2c(SCC#N)nc3c(sc(=S)n3-c3ccc(C)cc3C)c2=O)cc1 | 2 | 0 | 8 | 0 | . | .
SMILES | MITF primary | GPR151 activ | TEAD-YAP inh | FBW7 act | MITF inh conf | AS interf ctr | others
COc1ccc(-c2nc(NCc3ccccc3)c3ncn(-c4ccccc4)c3n2)cn1 | -1 | -1 | 8 | 0 | . | .
O=[N+]([O-])c1ccccc1OCCNC1CCCC1 | 52* | -1 | 2 | 0 | -4 | 3
C/C(=N\NC(=O)C12CC3CC(CC(C3)C1)C2)c1cc(O)ccc1O | 5 | -2 | -24 | 1 | . | .
CCN1CCN(CCOc2ccccc2[N+](=O)[O-])CC1 | 75* | -1 | 10 | 0 | 15 | 16
COc1ccc(C(=O)N/C(=C\c2ccc([N+](=O)[O-])cc2)C(=O)Nc2ccc(C)c(C)c2)c(Cl)c1 | 61* | -1 | -15 | 1 | -1 | -3
COc1cccc(OC)c1C(=O)N1CCN(Cc2ccncc2)CC1 | 75* | 1 | 2 | 0 | -12 | -5
Cc1ccc(NS(=O)(=O)c2ccccc2[N+](=O)[O-])c(C)c1 | 18 | 0 | -4 | 0 | . | .
Cc1nn(-c2ccc(F)cc2)c(C)c1CNCc1ccccc1 | 70* | 0 | -3 | 0 | 25 | 10
CCS(=O)(=O)N1CCN(Cc2cccc(OC)c2)CC1 | 57* | -1 | 13 | 0 | 10 | 18
COc1cc(CN2CCN(Cc3ccc(Cl)cc3)CC2)cc(OC)c1OC | 78* | 1 | -1 | 0 | 13 | 17
CCCCN1C(=O)C(=O)N(CC(=O)Nc2ccc(C)c(Cl)c2)C1=O | 66* | 0 | 4 | 0 | -12 | -5
COc1ccccc1C(=O)N1CCN(Cc2ccc(Cl)cc2)CC1 | 55* | 0 | 11 | 0 | 1 | 1
O=C(CNCC1CCCCC1)Nc1ccc(CN2CCCCC2)cc1 | 63* | 0 | -1 | 0 | 10 | 14
O=C(CN1CCN(Cc2cn3ccccc3n2)CC1)c1ccco1 | 54* | 1 | 1 | 0 | 11 | 18
COc1ccccc1CNC(=O)c1nn(C)c2c1COc1ccccc1-2 | 8 | 0 | -15 | 0 | . | .
OC1/C(=C/c2ccc3c(c2)OCO3)Oc2ccccc21 (stereo not drawn) | 53* | 1 | -2 | 0 | -5 | -4
Cc1ccnc(NS(=O)(=O)c2ccc(NC(=O)c3ccccc3C)cc2)n1 | -6 | -2 | 5 | 0 | . | .
Cc1ccc(C(=O)N/C(=C\c2ccco2)C(=O)NCCCn2ccnc2)cc1 | 74* | 0 | -8 | 0 | 38* | 53*
CC(=O)OC12Oc3cc(O)ccc3C(C)=C1CC(C)O2 (stereo not drawn) | 12 | -1 | -3 | 0 | . | .
COC(=O)c1ccc(CSc2nc(C)[nH]c2[N+](=O)[O-])o1 | -16 | 2 | 0 | 0 | . | .
CCNc1nc(NCC)nc(N2N=C(C)CC2=O)n1 | 71* | 0 | 8 | 0 | 41* | 66*
CCc1c(C)nc(SCC(=O)Nc2ccc(OC)cc2OC)[nH]c1=O | 6 | -1 | 24 | 0 | . | .
CCOC(=O)C1CCN(Cc2nc3ccc(Cl)cc3n2CCO)CC1 | 72* | 1 | -3 | 0 | 8 | 14
O=C(O)Cc1ccc(S(=O)(=O)N2CCOCC2)s1 | -10 | 1 | 2 | 0 | . | .
COc1ccc(/C=C(/NC(=O)c2ccccc2)C(=O)Nc2ccc(F)cc2)cc1OC | 67* | 0 | 4 | 0 | 0 | 11
C=CCc1ccccc1OCCOCCN1CCCCC1 | 79* | -2 | 2 | 0 | 11 | 25
O=C(NNC(=S)Nc1ccc2c(c1)OCO2)c1ccccn1 | 117* | -2 | -47 | -2 | 96* | 91*
